Source: PubChem BioAssay
Hits are enriched below; roughly 5.8% of the tested compounds scored in any of these assays.
SW480 rerep: A quantitative high throughput screen for small molecules that induce DNA re-replication in SW480 colon adenocarcinoma cells; SW480 DNA re-replication, Hoechst DNA content imaging, 48 h; Potency, µM (highest dose often 46.1 µM), for inactives: at the top dose re-replication activation, actives largely listed as activators; hit rate 1.8% among 340,000; AID 624297, 2012; further: % of control where 0% means no effect; nearly all actives have a fitted effect of over 55% in size
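First, 250 cells per well were seeded. Next, compound or vehicle (23 nL) was pinned in, plates sat 48 hr at 37 C. Finally Hoechst was added for 40 min before fluorescence scanning.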
PINK1 expr mod: A Quantitative High throughput Screen to Identify Chemical Modulators of PINK1 Expression; PINK1 immunofluorescence, high-content cytometry, 24 h; Potency, µM (top dose mostly 76.6 µM), for the others: at the top dose activation (PINK1 increase), actives largely listed as activators; hit rate 0.2% among 410,000; active means well fitted activation curve with a large enough effect; inconclusive means small, poorly fitted or top-dose-only effect; cell line not stated here; further: % of control where 0% means no effect; nearly all actives have a fitted effect of over 65% in size
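PINK1 protein level read as immunofluorescence by microplate cytometer in a fixed, stained stable cell line after 24 h exposure to five compound concentrations, with CCCP as control.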
KB-3-1 cytotox: qHTS assay for MDR1-selective chemotherapeutics: Primary screen using the parental adenocarcinoma cell KB-3-1; KB-3-1 viability, CellTiter-Glo ATP luminescence, 72 h; Potency, µM (top dose mostly 46.1 µM), most hits filed as cytotoxic; hit rate 1.4% among 400,000; AID 1347075, 2019; further: on the % scale 0 is the no-effect control and ±100 the full control effect; nearly all actives have a fitted effect of over 60% in size
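Parental KB-3-1 adenocarcinoma cells in phenol-red-free DMEM with 10% FBS were pin-treated with compounds at several concentrations, incubated 72 h at 37 °C, and viability read by CellTiter-Glo luminescence; concentration-effect curves were fitted after normalization.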
MCF10A rerep: A quantitative high throughput screen for small molecules that induce DNA re-replication in MCF 10a normal breast cells; MCF 10A DNA re-replication, Hoechst nuclear intensity, 48 h; Potency, µM (series often up to 46.1 µM), inactives show at the top dose activity, positive = re-replication, hits mostly activators; hit rate 2.9% among 350,000; further: % of control where 0% means no effect; nearly all actives have a fitted effect of over 50% in size
KB-V1 MDR tox: qHTS assay for MDR1-selective chemotherapeutics: Primary screen using the drug-selected MDR subline cells KB-V1 | KB-V1 MDR cells viability, CellTiter-Glo, 72 h | Potency, µM (highest dose often 46.1 µM), usual class: cytotoxic | hit rate 3.4% among 400,000; further: on the % scale 0 is the no-effect control and ±100 the full control effect; nearly all actives have a fitted effect of over 60% in size
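Cells of the MDR subline KB-V1 are plated, dosed with compound at multiple concentrations, and incubated 72 h at 37 degrees C; CellTiter-Glo is then added and luminescence read after 10 min.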
ALOX12 inh: Primary qHTS assay for inhibitors of human arachidonate 12S-lipoxygenase (ALOX12): Round 2; hit rate 1.1% among 580,000; purified 12hLO, xylenol orange hydroperoxide absorbance; Potency, µM (highest dose often 108 µM), inactives show at the top dose activity change, negative = inhibition, usual class: inhibitors; further: on the % scale 0 is the no-effect control and ±100 the full control effect
Target sequence (P18054 whole entry, looked up): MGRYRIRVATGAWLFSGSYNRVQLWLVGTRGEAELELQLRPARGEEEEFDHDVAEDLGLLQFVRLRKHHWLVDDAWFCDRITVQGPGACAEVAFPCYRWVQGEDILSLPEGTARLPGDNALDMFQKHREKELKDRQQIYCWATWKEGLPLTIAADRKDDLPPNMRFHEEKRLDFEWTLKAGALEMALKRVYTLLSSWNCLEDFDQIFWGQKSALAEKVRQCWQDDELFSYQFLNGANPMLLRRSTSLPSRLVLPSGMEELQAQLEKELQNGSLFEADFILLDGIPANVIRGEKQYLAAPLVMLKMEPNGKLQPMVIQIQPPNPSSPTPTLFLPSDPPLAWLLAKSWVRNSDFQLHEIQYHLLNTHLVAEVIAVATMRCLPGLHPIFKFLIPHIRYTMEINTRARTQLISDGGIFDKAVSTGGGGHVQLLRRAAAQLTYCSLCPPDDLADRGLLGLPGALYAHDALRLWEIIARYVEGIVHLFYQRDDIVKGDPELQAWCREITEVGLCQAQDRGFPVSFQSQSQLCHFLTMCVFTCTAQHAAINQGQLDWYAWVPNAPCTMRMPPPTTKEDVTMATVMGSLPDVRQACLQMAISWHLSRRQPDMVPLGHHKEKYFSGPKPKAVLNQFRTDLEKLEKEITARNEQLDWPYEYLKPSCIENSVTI
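Purified human 12hLO (150 nM final) in 25 mM Hepes, 0.01% Triton X-100, pH 7.0 was preincubated 15 min at room temperature with compound. Then 40 uM arachidonic acid was added, 30 min. Hydroperoxide was read by Fe-XO absorbance ratio 573/405 nm.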
* = called active by the depositor; i = inactive; u = inconclusive; x = no result shown; [ ] = another dose, or the depositor's remark. Unless noted, the call rests on the fitted dose curve; in most records, active means well fitted curve in the direction sought with a large enough effect; inconclusive means small, poorly fitted or top-dose-only effect, or another doubt; inactive means no such curve, though single readings can be large; an effect the other way counts as inactive or inconclusive. Potency means the concentration at half of the fitted maximal effect.

SMILES | SW480 rerep | PINK1 expr mod | KB-3-1 cytotox | MCF10A rerep | KB-V1 MDR tox | ALOX12 inh
COc1ccc([C@H]2CC(=O)C[C@@H](CCn3cc(-c4ccccc4)nn3)O2)cc1 | x | 1.0% | i | x | u | 10µM*
CCOC(=O)N1CCN(c2ncc3c(n2)CC(/C=C/c2ccccc2)CC3=O)CC1 (stereo unspecified) | x | x | x | x | x | 14.4%
O=C1C(=Cc2cn(-c3ccccc3)nc2-c2ccc(OCc3ccc(Cl)cc3)cc2)SC(=S)N1CCS(=O)(=O)O | x | 2.8% | 8.2µM* | x | u | -87.2%
COc1ccccc1NS(=O)(=O)c1ccc(-c2cnc(C3CC3)o2)cc1 | 0.0% | 1.6% | 1.03µM* | u | u | 1.0%
CCC(C)NC(=O)CCNC(=O)N1CCn2c1nc1ccccc12 (stereo unspecified) | x | x | x | x | x | 0.9%
O=c1c2ccccc2[nH]c2ccc(F)cc12 | 16.4µM* | 5.9% | i | 9.2µM* | i | -7.4%
COc1ccc(C(C#N)=Cc2ccc(OC)c(OC)c2)cc1 | x | 1.7% | i | x | i | -21.0%
CCCCN(CCCC)CC1OCc2ccccc2CO1 | -2.6% | 3.98µM* | i | 11.3% | i | 17.5%
COc1ccc(CCC(=O)N(CC#N)C2CC2)cc1 | x | x | x | x | x | 13.9%
Cc1occc1-c1nnc(SCC(=O)Nc2ccccc2)n1Cc1ccccc1 | 11.1% | x | i | u | u | -9.4%
c1ccc(CCc2nc3ccccc3[nH]2)cc1 | 0.1% | 2.1% | i | -0.5% | i | 0.4%
CCc1nnc(NC(=O)c2nc(S(=O)(=O)Cc3ccccc3)ncc2Cl)s1 | u | -1.6% | 23.1µM* | 0.82µM* | u | -6.0%
O=C(Nc1cnn(Cc2ccc(F)cc2)c1)c1noc2c1CCCC2 | 26.0% | 0.8% | u | 4.61µM* | i | 8.3%
CN(C)CCCNC(=O)C(=O)Nc1ccc2c(c1)N(S(=O)(=O)c1cccs1)CCC2 | 1.8% | 1.4% | u | u | i | 2.3%
O=C(NC1c2ccccc2-c2ccccc21)N1CCCCC1 | 9.2% | 1.6% | u | 14.3% | 16.4µM* | 24.8%
CCC(O)(CC)C(=O)NN(C(=O)CCl)c1ccccc1 | u | 5.9% | u | 15.3% | i | -29.4%
O=C(Nc1ccc(N2CCCCC2)c(Cl)c1)c1ccc2c(c1)OCCO2 | -2.2%[9.22 µM] | 0.0% | 16.4µM* | u | u | -6.0%
Cc1ccc(OCCn2c(C3CC(=O)N(Cc4ccccc4)C3)nc3ccccc32)cc1 (stereo unspecified) | 0.7% | 23.3% | u | 11.6µM* | i | u
CC(C1CC2CCC1C2)n1c(-c2cccs2)n[nH]c1=S (stereo unspecified) | -16.5% | 4.5% | i | 14.2% | i | 44.7µM*
CC(=O)Oc1cc(OC(C)=O)c2c(C)c(CC(=O)NCc3ccccc3)c(=O)oc2c1 | x | x | x | x | x | -5.4%
Cc1cc(N2CCN(c3cccc(C(F)(F)F)c3)CC2)n2ncnc2n1 | -2.8% | 1.5% | u | -2.9% | i | 0.0%
N#Cc1ccc(S(=O)(=O)N2CCC(C(=O)Nc3ccnn3Cc3ccccc3)CC2)cc1 | x | x | x | x | x | 1.3%
C=CC[C@@H](Cc1ccc(F)cc1)C(=O)OC[C@@H]1CCCN1C(=O)[C@H](CC=C)CC(=O)N(CCO)Cc1ccccc1 | 0.8% | -0.8% | u | 0.7% | 20.6µM* | 69.1%
Cn1c(CSCc2ccc(Cl)cc2)nnc1SCC(=O)Nc1nccs1 | -6.9% | -0.5%[38.3 µM] | i | 18.3% | i | -28.6%
Brc1ccc(CNc2ccc3ncccc3c2)cc1 | -4.9% | 0.4% | u | 14.6µM* | u | -35.4%
SMILES | SW480 rerep | PINK1 expr mod | KB-3-1 cytotox | MCF10A rerep | KB-V1 MDR tox | ALOX12 inh
CN(CC(=O)Nc1c(Cl)cccc1Cl)C(=O)c1cc(-c2cccs2)nn1-c1ccccc1 | -0.1% | -0.8% | i | u | 4.11µM* | 2.6%
Cc1c(C(=O)NCc2ccoc2)oc2ccc3c(c12)C(=O)CC(C)(C)O3 | 4.5% | 3.0% | i | u | 18.4µM* | 87.3%
Nc1nc(-c2ccc(Br)s2)c(Br)s1 | 15.2% | 3.1% | i | 20.6µM* | i | -28.1%
O=C(Cc1ccc(Cl)cc1)c1c[nH]c(C(=O)NCCCn2ccnc2)c1 | -80.6% | 2.5% | i | 1.84µM* | i | 39.3%
CC(=O)N(C(C)=O)c1ncc2c([nH]c3ccccc32)c1C#N | -1.1% | -1.7%[38.3 µM] | i | -1.3% | 6.51µM* | -11.5%
Cc1ccc(Cl)cc1N(Cc1ccc(C(=O)NCc2cccnc2)cc1)S(=O)(=O)c1ccccc1 | -10.1% | 0.1% | i | -3.9% | 14.6µM* | 27.2%
O=C(NC1CCCCC1)C1(c2cccc(Cl)c2)CCC1 | x | x | x | x | x | -5.5%
O=C(CCN1CCOCC1)c1ccc(Br)cc1 | u | 4.8% | i | 9.2µM* | i | u
C#CCNC(=O)c1ccccc1NC(=O)c1nc(Cl)ccc1Cl | x | x | x | x | x | -1.7%
CCc1ccc2nc(-c3ccc(C)cc3C)cc(C(=O)O)c2c1 | x | x | x | x | x | -43.0%
COC(=O)c1c(-c2ccccc2)csc1NC(=O)CSc1ncnc2sc(C)c(C)c12 | 3.0% | 1.6% | i | -6.4% | 11.6µM* | 0.0%
CCC1CCCCN1C(=O)COC(=O)CSc1ccc(C(N)=O)cc1[N+](=O)[O-] (stereo unspecified) | -4.9% | -0.5% | i | -6.4% | i | 0.6%
COc1ccccc1OCc1ccc(C(=O)NC(C)(C)C)o1 | -5.2% | 4.4% | i | -18.2% | i | u
CCN1CCN(Cc2ccc(NC(=O)c3cc(NC(=O)c4ccno4)cc(OC)c3)cc2C(F)(F)F)CC1 | -0.4% | 1.4% | i | u | i | u
COc1ccc(S(=O)(=O)Nc2cc(N3CCCS3(=O)=O)ccc2OC)cc1 | x | x | x | x | x | 21.3%
Cc1[nH]c2ccc(-c3n[nH]c(=S)n3C)cc2c1C | 2.5% | x | i | u | u | u
Cc1ccc(C2Cn3nnc(C(=O)N4CCC(C(=O)Nc5ccc(F)c(F)c5)CC4)c3CO2)cc1 (stereo unspecified) | x | x | x | x | x | -9.9%
Cc1ccccc1-c1nnc(SC(C)C(=O)NC2CCCC2)o1 (stereo unspecified) | -3.0% | 1.1% | i | 1.4% | 20.6µM* | -14.4%
COCCCNc1oc(-c2ccccc2C)nc1C#N | x | x | x | x | x | -12.6%
COC(=O)c1sc2nc(C)cc(C)c2c1N | 2.4% | 0.3% | i | 9.2% | i | -7.9%
Cc1cc(C)c2nc(N(CCCN(C)C)C(=O)c3ccc4c(c3)CCCC4)sc2c1 | u | -2.5% | u | u | u | u
CCC(=O)Nc1cccc(-c2cnc3ccccc3n2)c1 | -0.6% | 7.9%[38.3 µM] | i | -2.1% | u | -20.7%
CC1Sc2ccc(S(=O)(=O)N3CCC(C(=O)N4CCCC4)CC3)cc2NC1=O (stereo unspecified) | x | x | x | x | x | 0.2%
